Here are results for six molecules from PubChem BioAssay.

The test system of assay [1] is Plasmodium falciparum Sir2 (PF13_0152, Sir2A). In words: Plasmodium falciparum Sir2A binding compounds – biochemical, small-molecule microarray, 635 nm fluorescence, primary screen (AID 1098).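 Further: score merges spot fluorescence intensity with its signal-to-noise ratio.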 The note with it: fluorescence 635 nm, higher = more signal.
A short description of assay [2]: probe aDKK1 binding to arrayed compounds – biochemical, biotinylated probe, 635/667 nm fluorescence, primary screen (AID 1099).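 Further: score merges 667nm spot fluorescence with signal to noise across triplicate slides.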 The note with it: small-molecule microarray, higher = more signal.
Assay [3] in a line: probe aCHRDL2 binding to arrayed compounds – biochemical, biotinylated probe, 635/667 nm fluorescence, primary screen (AID 1100). The note with it: small-molecule microarray, higher = more signal.
Assay [4] can be described thus: change in splice reporter luminescence, either direction, cell-based, HEK293, spliceosome inhibition project, primary screen (AID 1101).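 Further: HEK293 cells carrying a splicing-competent luciferase reporter gene; test concentration not given here.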 The settings on record: HEK293 splicing luciferase reporter, 24 h, higher = more signal, called active from +8 up or from −8 down.
Assay [5] concerns the target Fibroblast growth factor 10 (Homo sapiens) (UniProt O15520). As to the kind of experiment: compounds binding fibroblast growth factor 10 – biochemical, small-molecule microarray, 635 nm fluorescence, primary screen (AID 1102). The note with it: FGF10 binding, fluorescence 635 nm, higher = more signal.
The test system of assay [6] is glycogen synthase kinase-3 (GSK3A per assay name; protocol says GSK3B). In words: compounds binding glycogen synthase kinase-3 – biochemical, small-molecule microarray, 635 nm fluorescence, GSK3A, primary screen (AID 1103). Further: the record names both GSK3A and GSK3B. The settings on record: fluorescence 635 nm, higher = more signal.
The target of assay [7] is Epidermal growth factor receptor (Homo sapiens) (UniProt P00533). As to the kind of experiment: compounds binding epidermal growth factor receptor – biochemical, small-molecule microarray, 635 nm fluorescence, primary screen (AID 1104).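 Further: score merges 667 nm emission intensity with spot signal to noise over triplicate slides.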 The note with it: EGFR binding, higher = more signal.
Epidermal growth factor receptor (Homo sapiens), sequence (P00533 whole entry, looked up): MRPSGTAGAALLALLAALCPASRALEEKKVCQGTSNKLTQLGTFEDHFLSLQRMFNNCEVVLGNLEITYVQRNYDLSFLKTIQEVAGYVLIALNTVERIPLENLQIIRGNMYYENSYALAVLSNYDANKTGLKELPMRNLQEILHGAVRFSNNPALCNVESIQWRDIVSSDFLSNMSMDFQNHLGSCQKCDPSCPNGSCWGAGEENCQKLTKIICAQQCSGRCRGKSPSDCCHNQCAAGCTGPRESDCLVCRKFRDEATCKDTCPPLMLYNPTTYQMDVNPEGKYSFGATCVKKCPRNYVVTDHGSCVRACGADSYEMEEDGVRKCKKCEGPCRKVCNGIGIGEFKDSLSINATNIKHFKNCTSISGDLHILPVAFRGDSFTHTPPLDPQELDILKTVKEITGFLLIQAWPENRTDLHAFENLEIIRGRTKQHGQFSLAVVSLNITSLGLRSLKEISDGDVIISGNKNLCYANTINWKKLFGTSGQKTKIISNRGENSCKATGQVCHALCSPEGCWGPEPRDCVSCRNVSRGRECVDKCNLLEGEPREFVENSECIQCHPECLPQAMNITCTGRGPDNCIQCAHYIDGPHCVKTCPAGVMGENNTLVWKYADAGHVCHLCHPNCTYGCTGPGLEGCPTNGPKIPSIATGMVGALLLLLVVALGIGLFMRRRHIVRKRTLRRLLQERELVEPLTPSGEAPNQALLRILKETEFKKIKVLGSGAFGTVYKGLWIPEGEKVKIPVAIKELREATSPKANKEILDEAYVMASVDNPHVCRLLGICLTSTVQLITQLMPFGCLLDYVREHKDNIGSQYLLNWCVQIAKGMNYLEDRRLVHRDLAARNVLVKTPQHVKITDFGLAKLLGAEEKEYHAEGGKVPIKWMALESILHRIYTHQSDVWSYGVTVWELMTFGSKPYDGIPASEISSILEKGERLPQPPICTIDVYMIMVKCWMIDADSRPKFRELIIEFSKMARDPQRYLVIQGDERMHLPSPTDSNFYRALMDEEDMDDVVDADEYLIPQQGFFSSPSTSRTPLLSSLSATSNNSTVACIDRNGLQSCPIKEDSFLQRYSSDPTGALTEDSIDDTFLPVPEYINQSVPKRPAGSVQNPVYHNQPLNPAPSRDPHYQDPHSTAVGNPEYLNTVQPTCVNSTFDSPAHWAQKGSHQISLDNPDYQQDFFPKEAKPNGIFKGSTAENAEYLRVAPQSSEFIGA
The target of assay [8] is Follistatin-related protein 3 (Homo sapiens) (UniProt O95633). In words: compounds binding follistatin-related protein 3 – biochemical, small-molecule microarray, 635 nm fluorescence, primary screen (AID 1105).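 Further: score merges emission near 667 nm and signal to noise per printed spot across three slides.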 The settings on record: FSTL3 binding, higher = more signal.
Follistatin-related protein 3 (Homo sapiens), sequence (O95633 whole entry, looked up): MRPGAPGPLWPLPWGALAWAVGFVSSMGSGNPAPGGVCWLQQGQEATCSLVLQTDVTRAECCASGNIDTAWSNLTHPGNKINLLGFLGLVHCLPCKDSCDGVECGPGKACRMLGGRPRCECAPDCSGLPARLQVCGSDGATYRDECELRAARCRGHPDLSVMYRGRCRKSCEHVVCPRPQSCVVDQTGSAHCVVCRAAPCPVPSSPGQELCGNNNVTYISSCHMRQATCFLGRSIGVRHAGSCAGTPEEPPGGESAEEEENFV
The target in assay [9] is Dickkopf-related protein 1 (Homo sapiens) (UniProt O94907). In words: small molecules binding DKK1 protein – biochemical, small-molecule microarray, 635 nm fluorescence scan, primary screen (AID 1106).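 Further: score merges emission near 667 nm with signal to noise over three replicate slides.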 The settings on record: higher = more signal.
Dickkopf-related protein 1 (Homo sapiens), sequence (O94907 whole entry, looked up): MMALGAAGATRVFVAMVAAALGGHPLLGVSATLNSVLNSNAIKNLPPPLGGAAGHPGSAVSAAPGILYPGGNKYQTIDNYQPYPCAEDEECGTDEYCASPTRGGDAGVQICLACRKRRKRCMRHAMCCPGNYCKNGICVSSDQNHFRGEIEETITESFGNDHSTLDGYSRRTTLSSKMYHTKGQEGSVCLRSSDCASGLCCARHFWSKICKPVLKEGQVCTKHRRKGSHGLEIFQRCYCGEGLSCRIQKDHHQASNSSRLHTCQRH
Assay [10] relates to Inhibin beta A chain (activin A). As to the kind of experiment: small molecules binding activin A – biochemical, small-molecule microarray, 635 nm fluorescence scan, primary screen (AID 1107).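 Further: mouse activin A protein probed at 4.33 µg/mL on printed slides; score merges bound-protein fluorescence near 667 nm with spot signal-to-noise.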 The settings on record: INHBA, higher = more signal.
Assay [11] deals with Human papillomavirus type 1a protein E7 (residues 44-93). As to the kind of experiment: small molecules binding HPV E7 44-93 – biochemical, small-molecule microarray, residues 44-93, 635 nm fluorescence, primary screen (AID 1108).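 Further: E7 fragment applied at 1 µg/mL in TBST for 1 h at 4 C; score combines spot fluorescence with its signal to noise ratio.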 The settings on record: fluorescence 635 nm, higher = more signal.
Assay [12] can be described thus: hepatitis C replication reporter changes, two-sided – Huh7 cells, luciferase reporter, HCV replication inhibitor project, primary screen (AID 1109).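 Further: huh7 hepatoma cells harbouring a luciferase neomycin HCV replicon reporter; luciferase luminescence as measure of HCV replicon replication; test concentration not given here.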 The note with it: Huh7 HCV replicon luciferase reporter, 48 h; higher = more signal. (Reporter assays use an easily measured gene product as a stand-in for the process of interest.)
In assay [13] the target is Left-right determination factor 2 (Homo sapiens) (UniProt O00292). As to the kind of experiment: small molecules binding LEFTY2 protein – biochemical, small-molecule microarray, 635 nm fluorescence scan, primary screen (AID 1110). The note with it: higher = more signal.
Left-right determination factor 2 (Homo sapiens), sequence (O00292 whole entry, looked up): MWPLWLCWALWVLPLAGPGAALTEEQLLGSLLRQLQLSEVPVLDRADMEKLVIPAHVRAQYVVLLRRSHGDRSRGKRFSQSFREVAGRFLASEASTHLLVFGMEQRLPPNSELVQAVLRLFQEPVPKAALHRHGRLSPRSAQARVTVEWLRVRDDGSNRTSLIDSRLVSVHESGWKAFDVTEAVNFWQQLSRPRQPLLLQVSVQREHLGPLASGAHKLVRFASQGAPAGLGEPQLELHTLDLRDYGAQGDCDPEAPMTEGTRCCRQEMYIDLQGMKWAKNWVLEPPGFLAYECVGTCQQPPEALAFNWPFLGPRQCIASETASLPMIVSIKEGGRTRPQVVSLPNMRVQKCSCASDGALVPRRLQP
The target in assay [14] is Calmodulin-1 (Homo sapiens) (UniProt P0DP23). In words: small molecules binding calmodulin-1 with EGTA – biochemical, small-molecule microarray, Cy5-labelled CALM1, profiling panel (AID 1111).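 Further: labelled calmodulin applied in Tris saline Tween buffer holding calcium plus EGTA and DTT.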 The settings on record: Cy5-CALM1 binding fluorescence, higher = more signal.
For assay [15] the target is unchanged. In words: small molecules binding Ca-loaded calmodulin-1 – biochemical, small-molecule microarray, Cy5-labelled CALM1, plus calcium, artefact control for SMM control-protein annotation, profiling panel (AID 1112).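 Further: score merges spot fluorescence with signal to noise from triplicate slides.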 The settings on record: Cy5-CALM1 binding fluorescence, higher = more signal.
The nature of assay [16]: probe aWnt5a binding to arrayed compounds – biochemical, biotinylated probe, 635/667 nm fluorescence, primary screen (AID 1113).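 Further: score merges 667 nm fluorescence intensity with signal-to-noise per printed feature.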 The settings on record: small-molecule microarray, higher = more signal.
A short description of assay [17]: probe aShh binding to arrayed compounds – biochemical, biotinylated probe, 635/667 nm fluorescence, primary screen (AID 1114).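 Further: probe is biotin-labelled aShh protein from a stem cell growth factor screen; measures binding of labelled protein to compounds printed on the slide; score merges feature fluorescence at 667 nm with signal-to-noise.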 The note with it: small-molecule microarray, higher = more signal.
Assay [18] is described as follows: probe aNog binding to arrayed compounds – biochemical, biotinylated probe, 635/667 nm fluorescence, primary screen (AID 1115).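 Further: probe is biotinylated aNog protein used at 0.15 µg/mL for 1 h at 4 C; z-score combines 667 nm fluorescence of each spot with its signal to noise.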 The settings on record: small-molecule microarray, higher = more signal.
The target in assay [19] is Torsin-1A-interacting protein 1 (Homo sapiens) (UniProt Q5JTV8). As to the kind of experiment: compound microarray binding of lysate hLAP1 – cell lysate, small-molecule microarray, COS7 lysate, 635/667 nm fluorescence, primary screen (AID 1116). The settings on record: 635 nm fluorescence, higher = more signal.
Torsin-1A-interacting protein 1 (Homo sapiens), sequence (Q5JTV8 whole entry, looked up): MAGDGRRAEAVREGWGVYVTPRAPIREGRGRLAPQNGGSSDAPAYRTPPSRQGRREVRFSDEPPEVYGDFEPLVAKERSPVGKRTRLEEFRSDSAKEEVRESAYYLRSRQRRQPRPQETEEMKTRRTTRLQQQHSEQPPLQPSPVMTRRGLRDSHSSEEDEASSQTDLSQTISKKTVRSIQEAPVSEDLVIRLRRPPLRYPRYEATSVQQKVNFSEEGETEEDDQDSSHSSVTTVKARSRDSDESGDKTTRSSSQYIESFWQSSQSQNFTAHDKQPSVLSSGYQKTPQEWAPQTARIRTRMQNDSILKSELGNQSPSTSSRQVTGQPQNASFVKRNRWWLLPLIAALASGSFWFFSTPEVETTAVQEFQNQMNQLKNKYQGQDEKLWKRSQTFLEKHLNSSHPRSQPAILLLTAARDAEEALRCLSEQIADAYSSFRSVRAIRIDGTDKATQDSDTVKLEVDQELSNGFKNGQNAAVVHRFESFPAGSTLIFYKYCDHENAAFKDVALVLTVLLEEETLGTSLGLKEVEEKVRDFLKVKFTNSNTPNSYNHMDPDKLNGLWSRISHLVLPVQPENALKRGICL
Assay [20] has as its target Alpha-bungarotoxin (Bungarus multicinctus) (UniProt P60615). As to the kind of experiment: compounds binding labelled alpha-BTX control protein – biochemical, small-molecule microarray, Alexa647 label, 635/667 nm fluorescence, artefact control for SMM control protein annotation, profiling panel (AID 1117). The note with it: alpha-BTX-A647 binding fluorescence, higher = more signal.

Activity calls are given as the source filed them.

Alpha-bungarotoxin (Bungarus multicinctus), sequence (P60615 whole entry, looked up): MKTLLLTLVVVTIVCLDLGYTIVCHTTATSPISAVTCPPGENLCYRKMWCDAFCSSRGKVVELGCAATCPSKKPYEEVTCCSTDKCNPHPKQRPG
Fibroblast growth factor 10 (Homo sapiens), sequence (O15520 whole entry, looked up): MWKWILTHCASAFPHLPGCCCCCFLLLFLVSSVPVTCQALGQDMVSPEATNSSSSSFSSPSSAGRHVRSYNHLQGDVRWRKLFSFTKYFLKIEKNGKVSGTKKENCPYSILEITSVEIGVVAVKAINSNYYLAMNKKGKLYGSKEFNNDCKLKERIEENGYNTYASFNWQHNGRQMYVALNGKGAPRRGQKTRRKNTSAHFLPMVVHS

For the molecule `CC(C)(C)OC(=O)CC[C@]1(C(=O)N2CCCCC2)COC(c2ccc(OCCCO)cc2)=N1`, the composite z-score in assay [1] was 1.7; in assay [2], 0.14; in assay [3], 0.48; in assay [5], 1.54; in assay [6] it was 1.29; in assay [7] it was 0.101. Further, the composite z-score in assay [8] is 0.324; in assay [9], -0.421; in [10], 0.567; in [11] it was 1.45; in [13], 0.393; in assay [14], 1.4. In addition, the composite z-score is -0.257 in assay [15]; 0.0775 in assay [16]; 0.385 in assay [17]; -0.614 in [18]; 1.36 in assay [19]; 0.302 in [20]. Besides, the z-score in assay [4] was -0.527 (inactive); in assay [12] it was -0.523.
Turning to `COc1cc(C(O)C2C=CC3C(=O)N(Cc4ccccc4)C(=O)C3N2n2cnnc2)cc(OC)c1OC` (stereo not given), the composite z-score came to 0.146 in [1]; 0.71 in [2]; 0.865 in [3]; 0.571 in [5]; 0.389 in [6]; 0.489 in assay [7]. The composite z-score is 0.16 in assay [8]; 0.134 in [9]; 1.23 in assay [10]; 0.335 in assay [11]; 0.109 in assay [13]; 0.409 in [14]. Also, the composite z-score amounted to 0.0996 in assay [15]; 0.0751 in assay [16]; 0.543 in [17]; 0.266 in assay [18]; 0.88 in assay [19]; 0.971 in assay [20]. In addition, the figures for the z-score in assay [4] and in assay [12] were -0.696 (inactive) and 0.312, respectively.
In the case of `O=C(CS)NCCCCCNC(=O)[C@@H]1C[C@@H]2C(=O)N[C@@H](Cc3ccccc3)C(=O)N2[C@@H]1c1cccc(OCCO)c1`, the composite z-score came to 1.74 in assay [1]; 0.0021 in [2]; 0.0402 in [3]; 1.17 in assay [5]; 1.32 in [6]; 0.526 in assay [7]. Further, the composite z-score in [8] was 0.988; in assay [9] it was 1.25; in assay [10], -0.678; in assay [11], 1.41; in [13], 0.705; in assay [14] it was 1.94. Also, the composite z-score was -0.0675 in [15]; -0.302 in assay [16]; -0.482 in [17]; -0.458 in [18]; 1.08 in [19]; 1.54 in assay [20]. Further, the z-score is -0.345 (inactive) in assay [4] and 0.266 in assay [12].
Take `CC(C)C(=C=CC[C@H](O)c1cccc(OCCO)c1)CCO`: the composite z-score is 0.899 in assay [1]; -0.363 in [2]; -0.148 in assay [3]; 1.18 in assay [5]; -0.739 in [6]; -0.209 in assay [7]. Also, the composite z-score in [8] is -0.0067; in assay [9], -0.264; in assay [10], 0.148; in assay [11], 0.133; in assay [13] it was -0.0916; in assay [14], -0.427. Moreover, the composite z-score in assay [15] was -0.224; in assay [16], -0.0165; in [17] it was 0.201; in assay [18] it was -0.272; in assay [19], 0.0879; in assay [20], 0.115. The z-score in [4] is -1.02 (inactive); in assay [12] it was 0.121.
In the case of `O=C(O)[C@@H]1C[C@@H]2C(=O)N3CCC[C@H]3C(=O)N2[C@@H]1c1cccc(OCCO)c1`, the composite z-score in [1] worked out at 2.07; in assay [2] it was 2.67; in assay [3], 1.72; in assay [5], 1.36; in assay [6] it was 1.44; in [7], 1.41. Also, the composite z-score was 1.54 in assay [8]; 1.9 in [9]; 1.98 in assay [10]; 1.49 in assay [11]; 1.56 in assay [13]; 1.69 in [14]. The composite z-score is 0.815 in [15]; 0.94 in [16]; 2.65 in assay [17]; 3.05 in assay [18]; 3.85 in assay [19]; 2.99 in assay [20]. Besides, the z-score in [4] is 0.0627 (inactive); in [12], -0.444.
As for `CC1CC/C=C\[C@H]2OC34C=CCN(CCN5CCOCC5)C(=O)[C@H]3N(C(C)CO)C(=O)[C@@H]4C2C(=O)O1` (stereo not given in full), the composite z-score in assay [1] is 0.489; in [2], -0.356; in assay [3] it was -0.415; in [5], -0.42; in [6] it was -0.42; in assay [7] it was -0.599. In addition, the composite z-score in [8] is -0.214; in [9], -0.0076; in assay [10], 1.14; in [11], 0.523; in [13], -0.536; in [14], -0.666. Moreover, the composite z-score in assay [15] is -1.4; in assay [16] it was -0.199; in [17], 0.147; in assay [18] it was -0.373; in [19], -0.719; in assay [20], -0.807. For the same molecule, the z-score in assay [4] was 1.02 (inactive); in [12], -0.91.
